In the library only some 2.6% were active in any assay of this set; here they are far more common.
Granule exo inh: lytic granule exocytosis inhibition; TALL-104 LAMP-1 surface exposure, flow cytometry; cells stimulated with thapsigargin and PMA; inhibition, % at 10 µM; 360,000 compounds, 0.66% hits; AID 651702;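 active means inhibition above about 55%, limit read from the data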
PRMT1 FP inh: PRMT1 (human) inhibition, primary screen; recombinant PRMT1, activity-based probe fluorescence polarization; inhibition, % at 2.79 µM; 370,000 compounds, 1.3% hits;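 active means inhibition above about 21% made by adding two undisclosed values, limit read from the data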
NOD2-RIPK2 inh: inhibitors of human NOD2-RIPK2 interaction | inhibition, % at 4.98 µM | AID 624267 | CHO BLA complementation NOD2-RIPK2, CCF4 ratio | 360,000 compounds, 0.38% hits | O43353; in the data active means inhibition above about 21%
TLR9-MyD88 block: blocks human TLR9 binding to MyD88; Q9NR96+Q99836; CHO BLA complementation TLR9-MyD88, CCF4 FRET ratio; inhibition, % at 4.98 µM; 340,000 compounds, 0.21% hits; AID 504734;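 active means inhibition above the mean over all tested compounds plus 3 SD, cut at about 21% in these data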
ABHD5 PLIN5 PPI: ABHD5-PLIN5 protein interaction inhibition. Q00G26+Q8WTS1. Split G. princeps luciferase complementation, luminescence, 4 h. inhibition, % at 4 µM. 360,000 compounds, 0.78% hits;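 active means inhibition above the mean inhibition across every tested compound plus 3 SD, cut at about 22% in these data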
TLR4 MyD88 comp: blocks binding of human TLR4 to MyD88 | AID 861 | HeLa CL3-4 TLR4/MyD88 BLA complementation, FRET ratio | 200,000 compounds, 0.18% hits | inhibition, % at 8.4 µM | O00206+Q99836; in the data active means inhibition above about 25%
Granule exo CP1: blocks lytic granule exocytosis; TALL-104 cells, LAMP-1 externalization, flow cytometry; stimulated with PMA plus thapsigargin; 1,500 compounds, 11% hits; AID 651954; inhibition, % at 10 µM; shares compounds with Granule exo inh; in the data active means inhibition above about 60%
Of the large screens only hits and unclear results are named; the others gave an inactive call (follow-up assays come after a bar, where shown).

COc1ccc(C2OCCNC3C2C(=O)N(Cc2ccc(OC)cc2OC)C3Cc2ccccc2)cc1 (stereo not given)	none (no result: Granule exo inh, NOD2-RIPK2 inh, TLR9-MyD88 block, ABHD5 PLIN5 PPI, TLR4 MyD88 comp)
O=C1NC(=Nc2ccccc2Cl)S/C1=C\c1cc([N+](=O)[O-])ccc1O	none (no result: TLR4 MyD88 comp)
CCOC(=O)c1c(NC(=O)C(NCCN(C)C)c2ccccc2)sc2c1CCCC2 (stereo not given)	Granule exo inh 70 (no result: TLR4 MyD88 comp) | Granule exo CP1 inactive
COc1cccc(NC(=O)Nc2nc(-c3ccc(OC)c(OC)c3)cs2)c1	Granule exo inh 78 (no result: TLR4 MyD88 comp) | Granule exo CP1 87
CC(=O)Oc1ccc(-n2c(=O)c3ccccc3c3ccccc3c2=O)cc1	none
COc1ccc(NC(=O)Nc2cccc3c2O[C@H](CN(C)C(=O)Nc2ccc(OC)cc2)[C@@H](C)CN([C@H](C)CO)C3=O)cc1	none (no result: TLR4 MyD88 comp)
CC(C)n1nnnc1C1(C)CCSCC(=O)N1Cc1cccc(C(F)(F)F)c1 (stereo not given)	none (no result: Granule exo inh, NOD2-RIPK2 inh, TLR9-MyD88 block, ABHD5 PLIN5 PPI, TLR4 MyD88 comp)
O=C(CSc1c2c(nc3ccc(Cl)cc13)CCCC2)N1CCN(C(=O)c2ccco2)CC1	none (no result: TLR4 MyD88 comp)
COc1cc2nc(Nc3ccc(F)cc3)nc(N)c2cc1OC	Granule exo inh 65 (no result: TLR4 MyD88 comp) | Granule exo CP1 inactive
CN1CCN(c2cc(-c3ccccc3)nc3cc(-c4ccc(F)cc4)nn23)CC1	Granule exo inh 103 | Granule exo CP1 100
Cc1onc(-c2c(F)cccc2Cl)c1C(=O)Nc1sc2c(c1C(N)=O)CCC2	Granule exo inh 56 | Granule exo CP1 inactive
COc1cc(C)c(CN2CCC(Cc3ccccc3)CC2)cc1C	Granule exo inh 56 (no result: TLR4 MyD88 comp) | Granule exo CP1 inactive
COc1ccc(OC)c(S(=O)(=O)Nc2ccc(O)c3ccccc23)c1	Granule exo inh 85 | Granule exo CP1 inactive
COC(=O)[C@]12C[C@H](CC(=O)NCCCN3CCCC3=O)C(=O)N(CCC3=CCCCC3)C1=C[C@H](COCc1ccccc1)O[C@@H]2C	none (no result: Granule exo inh, NOD2-RIPK2 inh, TLR9-MyD88 block, ABHD5 PLIN5 PPI, TLR4 MyD88 comp)
O=C(Nc1nc2ccccc2n1CCN1CCOCC1)c1ccc(COc2ccccc2Br)o1	Granule exo inh 70 | Granule exo CP1 80
Fc1ccc(-c2cc3nc(-c4ccccc4)cc(N4CCN(CCN5CCOCC5)CC4)n3n2)cc1	Granule exo inh 73 | Granule exo CP1 inactive
COc1ccccc1N(C)S(=O)(=O)c1ccc(Cl)c(C(=O)OCc2c(C)noc2C)c1	Granule exo inh 76 | Granule exo CP1 inactive
O=C(Nc1ccc(NC(=O)c2cccc([N+](=O)[O-])c2)cc1)c1cccc([N+](=O)[O-])c1	none (no result: TLR4 MyD88 comp)
O=C(CSC(=S)N1CCCC1)N(Cc1nnc(-c2ccccc2Cl)o1)C1CC1	none (no result: TLR4 MyD88 comp)
CCc1nn(CC(=O)N2CCCCCC2)c(=O)c2cc3ccccc3n12	none (no result: TLR4 MyD88 comp)
C=CC[C@]12C[C@@]3(O[C@H](c4ccccn4)N=C3C[C@H](c3ccc(OC)cc3)[C@H]1C)N(C1CCN(Cc3ccccc3)CC1)C2=O	none (no result: Granule exo inh, NOD2-RIPK2 inh, TLR9-MyD88 block, ABHD5 PLIN5 PPI, TLR4 MyD88 comp)
Cc1ccc(C(=O)NCCc2ccc(S(=O)(=O)N3CCCC3)cc2)cc1	Granule exo inh 64 | Granule exo CP1 inactive
O=C(NCCc1cn2cccnc2n1)C1CCC(=O)N(Cc2ccccc2F)C1 (stereo not given)	none (no result: TLR4 MyD88 comp)
Clc1ccc(CNc2ccc(N3CCN(Cc4ccccc4)CC3)cc2)cc1	Granule exo inh 67 (no result: TLR4 MyD88 comp) | Granule exo CP1 inactive
CC(C)(C)c1cc(C(=O)Nc2ccc(F)cc2)n(Cc2ccc(F)cc2)n1	Granule exo inh 67 (no result: TLR9-MyD88 block, TLR4 MyD88 comp) | Granule exo CP1 inactive
O=C(Nc1ccccc1N1CCCCC1)c1cccc(OC(F)F)c1	Granule exo inh 99 (no result: TLR4 MyD88 comp) | Granule exo CP1 inactive
COc1ccc(CC(=O)Nc2cc(Cl)ccc2N2CCCC2)cc1	Granule exo inh 67 (no result: TLR4 MyD88 comp) | Granule exo CP1 inactive
CCc1nc2c(OCc3ccccc3)cccn2c1N(C)C(C)=O	none (no result: TLR9-MyD88 block, TLR4 MyD88 comp)
CCOC(=O)c1c(-c2ccccc2)csc1NC(=O)c1cccc(N2C(=O)CCC2=O)c1	Granule exo inh 86 | Granule exo CP1 inactive
CC(=O)N1N=C(c2cccs2)CC1c1ccco1 (stereo not given)	none
Cc1ccccc1N1CCN(C2CCCN(C(=O)c3ccnn3C)C2)CC1 (stereo not given)	none (no result: TLR4 MyD88 comp)
COc1ccc(OC)c(CN2CCC(Cc3ccccc3)CC2)c1	Granule exo inh 60 (no result: TLR4 MyD88 comp) | Granule exo CP1 inactive
Cc1noc(C)c1NC(=O)Nc1ccc2c(c1)CC(=O)N([C@@H](C)CO)C[C@@H](C)[C@@H](CN(C)C(=O)Nc1cccc3ccccc13)O2	none (no result: TLR4 MyD88 comp)
COc1ccccc1CN1C[C@@H]2C[C@@H](C3=Cc4cc(Cl)ccc4OC3)N3CCC[C@@]23C1=O	Granule exo inh 56 | Granule exo CP1 inactive
